Assay results: PubChem BioAssay (Tox21)
Values joined by “and” are separate entries in the source; they are usually repeats but may differ in a detail not shown here. Identical values can stand only once. Records with an inconclusive call do not appear. A structure can be active in one record and inactive in another. Active and inactive are the calls of the source. Unless noted, the call rests on the fitted dose curve; in most records, active means well fitted curve in the direction sought with a large enough effect in the repeat runs; inconclusive means weak or mixed curves; inactive means no such curve, though single readings can be large; an effect the other way counts as inactive or inconclusive.

Legend:
[1] = qHTS assay to identify small molecule agonists of the vitamin D receptor (VDR) signaling pathway - cell viability counter screen (AID 743224); further: nearly all actives have a fitted effect of over 50% in size; further: potency means the concentration at half of the fitted maximal effect
In short: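 Viability is measured in the same wells as the VDR-bla reporter assay: after 16 h compound treatment and 2 h substrate loading, CellTiter-Glo is added and luminescence read 30 min later.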

[2] = qHTS assay to identify small molecule agonists of the NFkB signaling pathway - cell viability counter screen (AID 1159515; calls by dose curve; further: series mostly up to about 61 µM; nearly all actives have a fitted effect of over 55% in size)
In short: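 Multiplexed viability readout: after the 5 hr compound exposure and 1.5 hr FRET substrate step, CellTiter-Glo reagent went into the same NFkB-bla ME-180 wells; ATP luminescence was measured after 30 min at room temperature.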

[3] = qHTS assay to identify small molecule agonists of the endoplasmic reticulum stress response signaling pathway (AID 1159516; active means well fitted activation curve with a large enough effect in the signal ratio in the repeat runs, not every such curve was filed as active; the % refers to the signal ratio)
In short: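 Tox21 10K library screened in quantitative HTS format on ESRE-bla HeLa cells, a beta-lactamase reporter under ER stress response element control; 5 hr treatment, FRET read.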

[4] = qHTS assay to identify small molecule agonists of the endoplasmic reticulum stress response signaling pathway - cell viability counter screen (AID 1159517; calls by dose curve; further: series mostly up to about 61 µM; nearly all actives have a fitted effect of over 50% in size)
In short: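 Cells, HeLa ESRE-bla; density, 1,500/well; dosing, 5 hr at 37 C, 5% CO2; readout, CellTiter-Glo luminescence after 30 min RT.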

[5] = qHTS assay to identify small molecule antagonists of the retinoid-related orphan receptor gamma (ROR-gamma) signaling pathway - cell viability counter screen (AID 1159520); further: nearly all actives have a fitted effect of over 50% in size; further: potency means the concentration at half of the fitted maximal effect
In short: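 Cytotoxicity was read from cellular ATP (CellTiter-Glo luminescence) after 16 hr at 37 C with 1 uM doxycycline induction. The inducer was added 2 hr after compound transfer to Tet-on ROR gamma CHO cells.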

[6] = molecular target: Nuclear receptor ROR-gamma (Homo sapiens) (UniProt P51449); experiment: qHTS assay to identify small molecule antagonists of the retinoid-related orphan receptor gamma (ROR-gamma) signaling pathway (AID 1159521; further: nearly all actives have a fitted effect of over 50% in size; further: potency means the concentration at half of the fitted maximal effect)
In short: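 RORγ antagonism is scored from reduced reporter luminescence in Tet-on CHO cells. Induction used 1 uM final doxycycline hyclate for 16 h at 37 C, following a 2 h compound exposure.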

[7] = qHTS assay to identify small molecule agonists of the AP-1 signaling pathway - cell viability counter screen (AID 1159525; calls by dose curve; further: nearly all actives have a fitted effect of over 55% in size; further: potency means the concentration at half of the fitted maximal effect)
In short: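 Luminescent ATP readout (Cell Titer Glo, 30 min RT), normalised to DMSO and tetra n-octyl ammonium bromide controls. Cells were ME-180 AP-1-bla in 0.5% dialyzed FBS Opti-MEM, with a 5 h, 37 °C compound exposure.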

[8] = qHTS assay to identify small molecule agonists of the AP-1 signaling pathway (AID 1159526; calls by dose curve)
[9] = molecular target: Retinoic acid receptor RXR-alpha (Homo sapiens) (UniProt P19793); experiment: qHTS assay to identify small molecule agonists of the RXR signaling pathway (AID 1159527; calls by dose curve; further: nearly all actives have a fitted effect of over 35% in size; further: potency means the concentration at half of the fitted maximal effect)
Sequence of Retinoic acid receptor RXR-alpha (Homo sapiens) (P19793 whole entry, looked up): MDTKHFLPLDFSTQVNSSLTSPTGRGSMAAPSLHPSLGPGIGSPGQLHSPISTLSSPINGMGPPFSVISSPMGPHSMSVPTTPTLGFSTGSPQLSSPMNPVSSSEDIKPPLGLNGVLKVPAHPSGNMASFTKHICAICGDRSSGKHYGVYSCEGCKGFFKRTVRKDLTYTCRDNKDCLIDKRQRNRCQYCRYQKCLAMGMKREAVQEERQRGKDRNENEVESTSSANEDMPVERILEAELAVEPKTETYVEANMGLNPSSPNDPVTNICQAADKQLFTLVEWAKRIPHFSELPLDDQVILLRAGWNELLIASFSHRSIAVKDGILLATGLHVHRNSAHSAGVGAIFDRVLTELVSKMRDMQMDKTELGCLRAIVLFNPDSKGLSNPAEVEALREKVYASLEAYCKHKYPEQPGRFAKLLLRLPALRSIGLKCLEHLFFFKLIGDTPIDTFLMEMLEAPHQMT
In short: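 qHTS of the Tox21 10K library in GeneBLAzer RXR-alpha HEK 293T cells carrying a beta-lactamase reporter […]; 16 hr treatment, 9-cis retinoic acid as agonist control, FRET read-out.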

[10] = qHTS assay to identify small molecule antagonists of the retinoid acid receptor (RAR) signaling pathway - cell viability counter screen (AID 1159551); further: nearly all actives have a fitted effect of over 35% in size; further: potency means the concentration at half of the fitted maximal effect
In short: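 Cytotoxicity counter screen in C3RL4 cells: 6 h compound exposure with 1 uM retinol (final), viability from cellular ATP by luminescence.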

[11] = qHTS assay to identify small molecule antagonists of the retinoic acid receptor (RAR) signaling pathway (AID 1159552; further: nearly all actives have a fitted effect of over 50% in size; further: potency means the concentration at half of the fitted maximal effect)
In short: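 Quantitative HTS in C3RL4 RARE-luciferase reporter cells. Compounds were added with 1 uM (final) retinol; luminescence was read after 6 hr.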

[12] = qHTS assay to identify small molecule antagonists of the estrogen related receptor (ERR) signaling pathway (AID 1224819)
In short: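 Compounds dissolved in DMSO were pin-transferred onto ERR cells that had been plated 6 h earlier, and cells were then incubated 18 h at 37 C; signal was luciferase luminescence via One-Glo.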

[13] = qHTS assay to identify small molecule agonists of the estrogen related receptor (ERR) signaling pathway (AID 1224820)
In short: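 Quantitative HTS of the LOPAC library used NTP ERR reporter cells treated 18 h at 37 C. Signal is luminescence after One-Glo addition and a 30 min room-temperature incubation.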

[14] = system: estrogen-related receptor alpha (ERRalpha) with PGC-1alpha coactivator, human; experiment: qHTS assay to identify small molecule antagonists of the estrogen related receptor signaling pathway with the pleiotropic PPARgamma coactivator (PGC) (AID 1224821; calls by dose curve)
In short: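 Quantitative HTS for antagonism: PGC/ERR cells received compounds after 6 h attachment and were incubated 18 h at 37 C, with luminescence (One-Glo) as the endpoint.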

[15] = qHTS assay to identify small molecule antagonists of the estrogen related receptor signaling pathway with the pleiotropic PPARgamma coactivator (PGC) cell viability counter screen (AID 1224822;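 further: series mostly up to about 46 µM; viability read after 17.5 h compound exposure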)
In short: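 Seed PGC/ERR cells (2,000/well); incubate 6 h at 37 C/5% CO2; pin-transfer compounds in DMSO; incubate 17.5 h at 37 C; add CellTiter-Fluor; after 30 min read fluorescence.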

[16] = qHTS assay to identify small molecule agonists of the estrogen related receptor signaling pathway with the pleiotropic PPARgamma coactivator (PGC) (AID 1224823)
In short: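 Cell-based luciferase assay in the NTP-supplied PGC/ERR line, 2,000 cells/well; 18 h compound exposure at 37 C, luminescence after One-Glo.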

[17] = qHTS assay to identify small molecule antagonists of the vitamin D receptor (VDR) signaling pathway - cell viability counter screen (AID 743225); further: nearly all actives have a fitted effect of over 50% in size
In short: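 Cells (VDR-UAS-bla HEK 293T) are plated, rested 4 h at 37C, dosed with compound and 3 nM final 1-alpha,25-dihydroxy vitamin D3, and incubated 16 h. Viability is taken from CellTiter-Glo luminescence in the reporter wells.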

[18] = qHTS assay to identify small molecule agonists of the retinoic acid receptor (RAR) signaling pathway (AID 1159553); further: potency means the concentration at half of the fitted maximal effect
In short: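 Agonist activity was scored in C3RL4 cells bearing a retinoic acid response element luciferase construct. Cells were treated with compounds for 6 hr at 37 C, and luciferase signal was measured as luminescence.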

[19] = qHTS assay to identify small molecule antagonists of the estrogen related receptor (ERR) signaling pathway from Tox21 library - cell viability counter screen (AID 1224834); further: nearly all actives have a fitted effect of over 30% in size; further: potency means the concentration at half of the fitted maximal effect
In short: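 Cytotoxicity of test substances is gauged in the same ERR cells used for the antagonist screen, after 17.5 h of compound treatment at 37 C, by CellTiter-Fluor fluorescence measured after 30 min.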

[20] = qHTS assay to identify small molecule agonists of the RXR signaling pathway - cell viability counter screen (AID 1159529); further: nearly all actives have a fitted effect of over 50% in size; further: potency means the concentration at half of the fitted maximal effect
In short: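 Cell viability is measured by CellTiter-Glo luminescence, 30 min at room temperature, in wells already read for beta-lactamase. Engineered HEK 293T cells (RXR-alpha-UAS-bla) are dosed 16 hr at 37 C. Tetraoctyl ammonium bromide serves as positive control.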

Measured: Potency

c1cnc2cc3c(cc2n1)C1CNCC3C1
not listed: [17] | [18] | [19] | [20]
inactive: all other assays above

CCc1ccc(C(c2ccc(CC)cc2)C(Cl)Cl)cc1
not listed: [9] | [12] | [13] | [14] | [15] | [16] | [20]
inactive: all other assays above

O=c1n(CC2CO2)c(=O)n(CC2CO2)c(=O)n1CC1CO1 (configuration not stated)
inactive: [1] | [2] | [3] | [4] | [5] | [6] | [8] | [10] | [11]
active: [9] 3.89 µM

CCC(=O)/C=C/C1C(C)=CCCC1(C)C (configuration not stated)
inactive: [1] | [2] | [3] | [4] | [5] | [6] | [8] | [9] | [20] | [10] | [19]

CC(=O)OCC1=C(C(=O)O)N2C(=O)[C@@H](NC(=O)Cc3cccs3)[C@H]2SC1
not listed: [7] | [12] | [13] | [14] | [16]
inactive: all other assays above

[Cl][In]([Cl])[Cl]
not listed: [11] | [14] | [16] | [18] | [20]
inactive: all other assays above

CCCC(=O)c1ccccc1
not listed: [12] | [13] | [14] | [15] | [16] | [18] | [19] | [20]
inactive: all other assays above

CN1C(=O)c2ccc([N+](=O)[O-])cc2C1=O
not listed: [12] | [13] | [14] | [15] | [16] | [17] | [19] | [20]
inactive: all other assays above

OCCOCCN1CCN(C(c2ccccc2)c2ccc(Cl)cc2)CC1 (configuration not stated)
47.9 µM (active) and inactive: [6]
active: [20] 21.6 µM | [19] 30.2 µM
60.3 µM (active) and inactive: [11]
not listed: [9] | [12] | [13] | [14] | [15] | [16]
inactive: all other assays above

O=C(O)CP(=O)(O)O
not listed: [1] | [7] | [12] | [13] | [14] | [16]
inactive: all other assays above

CC(C)CCOCc1ccccc1
not listed: [12] | [13] | [14] | [15] | [16] | [19] | [20]
inactive: all other assays above

Cc1cc(C(C)(C)C)c(O)c(C(C)(C)C)c1
inactive: [1] | [17] | [2] | [3] | [4] | [5] | [8] | [20] | [10] | [19]

C=C(C)C(=O)O
inactive: [1] | [17] | [2] | [3] | [4] | [5] | [6] | [8] | [9] | [20] | [10]

COC(c1ccccc1)(c1ccccc1)[C@H](Oc1nc(C)cc(C)n1)C(=O)O
not listed: [7] | [12] | [13] | [14] | [15] | [16]
inactive: all other assays above

CC(C)(C)NCC(O)COc1ccccc1OCC1CCCO1 (configuration not stated)
not listed: [7] | [12] | [13] | [14] | [15] | [16] | [17] | [20]
inactive: all other assays above

CC(C)C(=O)c1c(C(C)C)nn2ccccc12
active: [9] 23.9 µM
not listed: [18] | [20]
inactive: all other assays above

Cc1occc(=O)c1OC(=O)C(C)C
not listed: [7] | [12] | [13] | [14] | [15] | [16] | [18] | [20]
inactive: all other assays above

CN(C)c1ccc2nc3ccc(=[N+](C)C)cc-3sc2c1
inactive and 34.4 µM (active): [6]
inactive: [2] | [3] | [4]
active: [1] 49 µM and 2.98 µM | [5] 16.6 µM and 13.7 µM | [7] 16.7 µM and 43.6 µM | [10] 13.1 µM and 30.6 µM and 23.7 µM | [18] 2.94 µM and 1.37 µM and 1.68 µM | [19] 4.16 µM and 6.11 µM and 5.96 µM
